Source: PubChem BioAssay (National Center for Advancing Translational Sciences (NCATS))
DRD3 agonist: activates the human D3 dopamine receptor; D3R DiscoveRx beta-arrestin cells, luminescence, 90 min; AID 652048; max activation, %; 410,000 tested, 0.58% active; in the data active means max activation above about 30%
Target sequence (P35462 whole entry, looked up): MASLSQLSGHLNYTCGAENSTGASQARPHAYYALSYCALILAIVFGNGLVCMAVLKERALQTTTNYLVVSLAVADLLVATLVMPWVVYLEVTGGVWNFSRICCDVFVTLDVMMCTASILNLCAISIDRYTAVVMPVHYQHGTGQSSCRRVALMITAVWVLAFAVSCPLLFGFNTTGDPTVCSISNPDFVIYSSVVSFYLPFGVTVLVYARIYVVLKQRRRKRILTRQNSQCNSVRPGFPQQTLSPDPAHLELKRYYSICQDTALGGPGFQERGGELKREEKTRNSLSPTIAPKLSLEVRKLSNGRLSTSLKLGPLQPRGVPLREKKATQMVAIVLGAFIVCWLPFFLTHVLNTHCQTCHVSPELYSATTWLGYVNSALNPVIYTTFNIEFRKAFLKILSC
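Agonist-mode cell screen: cells plated at 1500/well and incubated overnight at 37 °C, then exposed to library compounds for 90 min at 37 °C. Detection reagent was added for 30–60 min at room temperature, and luminescence was read.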
DRD3 antagonist: antagonists of human D3 dopamine receptor; P35462; D3R cells, DiscoveRx beta-arrestin luminescence, antagonist mode; stronger effect = lower value; max response, negative = inhibition, %; 360,000 tested, 2.5% active; in the data active means max response below about -50%; inconclusive means no clear call, values can overlap the other calls
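Cells plated overnight at 1500 cells/well, then exposed to library compounds with dopamine controls for 90 minutes at 37 degrees C. DiscoveRx reagent added for 30–60 minutes at room temperature; luminescence read, quantitative HTS format.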
uPA generation: blocks generation of uPA at the cell surface; cell surface uPA generation assay, qHTS; Potency, µM (series often up to 38.3 µM), actives largely listed as inhibitors; 330,000 tested, 0.31% active; active means well fitted inhibition curve with a large enough effect; inconclusive means small, poorly fitted or top-dose-only effect; inactive means no such curve, though single readings can be large or run the other way; tested in mouse RAW 264.7 cells; further: nearly all actives have a fitted effect of over 55% in size
RGS4 inhibitor: inhibitors of human regulator of G protein signaling 4; P49798; Transcreener GDP fluorescence polarization, RGS4-accelerated GTP hydrolysis; Potency, µM (top dose mostly 114 µM), most hits filed as inhibitors; 390,000 tested, 0.039% active; active means well fitted inhibition curve with a large enough effect; inconclusive means small, poorly fitted or top-dose-only effect; inactive means no such curve, though single readings can be large or run the other way; further: nearly all actives have a fitted effect of over 75% in size
Target sequence (P49798 whole entry, looked up): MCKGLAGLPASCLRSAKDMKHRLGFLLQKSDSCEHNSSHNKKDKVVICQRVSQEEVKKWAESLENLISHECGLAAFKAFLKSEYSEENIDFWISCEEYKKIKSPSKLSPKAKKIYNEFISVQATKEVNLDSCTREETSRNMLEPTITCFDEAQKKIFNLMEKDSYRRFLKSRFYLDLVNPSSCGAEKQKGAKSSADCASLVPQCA
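MLSMR compounds (23 nl, pin-transferred) preincubated 10 min at room temperature with a 500nM (2x) first reagent, then RGS4 at 900nM (2x) plus Transcreener GDP mix added; fluorescence polarization (620/688 nm) read before and after 90 min at 30 °C.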
Of the large screens only hits and unclear results are named; the others gave an inactive call; ! = a repeat was not active. Hits are enriched below; roughly 3.1% of the tested compounds scored in any of these assays.

O=C(NCCc1csc(-c2ccc(C(F)(F)F)cc2)n1)c1ccc(F)c(F)c1	none (no result: DRD3 antagonist, uPA generation)
CC(=O)Nc1ccccc1NC(=O)c1ccc2c(c1)OCO2	none (no result: uPA generation, RGS4 inhibitor)
O=c1c2ccccc2[nH]c(=S)n1CCCN1CCN(c2ccccc2F)CC1	DRD3 antagonist -99, uPA generation inconclusive
COc1ccc(Cl)cc1NC(=O)NNC(=O)C(=O)Nc1ccc(F)cc1	DRD3 antagonist inconclusive (no result: uPA generation, RGS4 inhibitor)
CCOC(=O)c1cnn(-c2ccc(C(=O)Nc3cc(OC)c(OC)c(OC)c3)cc2)c1N	none (no result: DRD3 antagonist, uPA generation)
Nc1ncnc2c1ncn2C1OCC(O)C1O (configuration not stated)	none (no result: uPA generation, RGS4 inhibitor)
CCOC(=O)C1CCCN(Cc2ccccc2C)C1 (configuration not stated)	DRD3 antagonist -64 (no result: uPA generation)
CC(C)(CNCc1ccccc1)NS(=O)(=O)c1ccc(Cl)cc1	DRD3 antagonist -57
Cc1ccc(NC(=O)CCC(=O)N2Cc3ccccc3Oc3ncccc32)cc1F	none (no result: DRD3 antagonist, uPA generation)
CCN(Cc1ccccc1)C1CCN(Cc2ccc(SC)cc2)CC1	none
O=c1oc2ccccc2c(Nc2ccc3ccccc3c2)c1[N+](=O)[O-]	DRD3 antagonist -86, RGS4 inhibitor inconclusive
C=C(C)Cn1c2ccc(NC(=O)CCc3cccc(Cl)c3)cc2c(=O)n1C	DRD3 agonist 45 (no result: uPA generation, RGS4 inhibitor)
Cc1cccc(NC(=O)Oc2ccc(Cl)c3cccnc23)c1	DRD3 antagonist -119.8 (no result: uPA generation, RGS4 inhibitor)
Cc1cc(C)cc(NC(=O)C2CCN(S(=O)(=O)c3cccc(-c4noc(C)n4)c3)CC2)c1	none (no result: DRD3 antagonist, uPA generation)
Cc1cc2oc(C(=O)N(Cc3ccccc3)C3CCS(=O)(=O)C3)cc(=O)c2cc1C (configuration not stated)	none (no result: DRD3 antagonist, uPA generation)
COc1ccc(Cl)cc1NC(=O)NCC1CCN(Cc2cc(C)ccc2C)CC1	DRD3 antagonist -84.9, uPA generation inconclusive
CC1CCN(Cc2c(C(=O)N3CCc4ccccc4C3)nc3ccc(Cl)cn23)CC1	DRD3 antagonist -89
O=c1c2ccccc2cnn1Cc1n[nH]c(=S)n1-c1cc(Cl)cc(Cl)c1	DRD3 antagonist -57
CC(C)NC(=O)c1ccc(CN2CCc3ccccc3C2)cc1	DRD3 antagonist -66
O=C(NCCCNCc1ccccc1)c1ccccn1	DRD3 antagonist -65.8!
Oc1ccccc1N1CCN(Cc2ncc(-c3ccccc3)o2)CC1	DRD3 antagonist -58
CNc1cc([N+](=O)[O-])ccc1N/C=C/C(=O)c1cccs1	none
COc1ccc(C(=O)c2c(-c3ccc(OC)cc3)oc3ccc(-c4ccc(OC)nc4)cc23)cc1	none
Cc1ccc(NC(=O)CCN2CCN(C/C=C/c3ccccc3)CC2)cc1C	none
COc1ccc(-c2nc(CS(=O)CC(=O)NCc3ccccc3Cl)c(C)o2)cc1OC (configuration not stated)	none (no result: DRD3 antagonist, uPA generation)
CCN(CC)CCNCC(O)(c1ccc(Cl)cc1)c1ccc(Cl)cc1	DRD3 antagonist -60
COc1ccc(/C=C/CN2CCC(C(=O)NC(c3ccc(F)cc3)c3ccc4ccccc4n3)CC2)cc1 (configuration not stated)	DRD3 antagonist -76 (no result: uPA generation, RGS4 inhibitor)
Cn1cc(CN2CCc3ccccc3C2)c2ccccc21	DRD3 antagonist -95 (no result: uPA generation)
Cc1cc(C)n(CC(=O)c2ccc(Cl)cc2)n1	none
C/C(=N/NC(=O)c1ccc(C(C)(C)C)cc1)c1ccccn1	DRD3 antagonist -115
CC1(C(=O)NS(=O)(=O)c2ccc(F)cc2F)CCN1C(=O)c1ccco1 (configuration not stated)	none (no result: uPA generation, RGS4 inhibitor)
CCOc1ccc(C(CC(=O)O)N2Cc3ccccc3C2=O)cc1OC (configuration not stated)	none (no result: DRD3 antagonist, uPA generation)
COc1ccc(NC(=O)c2c(NC(=O)C(F)(F)F)sc3c2CCCCC3)cc1	none (no result: DRD3 antagonist, uPA generation)
COc1cc(/C=C2\SC(=O)N(c3cccc(Cl)c3)C2=O)cc([N+](=O)[O-])c1O	DRD3 antagonist -61.8, RGS4 inhibitor inconclusive
COc1cc(Cl)ccc1OC1(C)CCN(Cc2ccc(SC)cc2)C1 (configuration not stated)	DRD3 antagonist -70 (no result: uPA generation, RGS4 inhibitor)
O=S(=O)(c1ccc(F)cc1)N(Cc1nc(-c2ccccc2)no1)C1CCCCC1	none (no result: DRD3 antagonist, uPA generation)
O=C(c1cc2ccccc2oc1=O)N1CCN(Cc2ccc3c(c2)OCO3)CC1	none
COc1ccc(C(NC(=O)C2CCN(CCOc3ccc(Cl)cc3Cl)CC2)c2cccs2)cc1 (configuration not stated)	DRD3 agonist 61 (no result: uPA generation, RGS4 inhibitor)
CCOC(=O)CC(NC(=O)c1cc2cc(OC)ccc2oc1=O)c1ccc(OC)cc1 (configuration not stated)	none (no result: DRD3 antagonist, uPA generation)
Cc1ccc(NC(=O)c2ccc(CNS(=O)(=O)c3ccc4c(c3)C(C)(C)C(=O)N4C)cc2)cc1F	none (no result: DRD3 antagonist, uPA generation)
Cc1cccc(NC(=O)C2CCCN(S(=O)(=O)c3ccc(Br)s3)C2)c1 (configuration not stated)	none (no result: DRD3 antagonist, uPA generation)
Cc1cccc(N2CCN(C(=O)COc3noc4nc(C)cc(C)c34)CC2C)c1 (configuration not stated)	DRD3 agonist 34 (no result: uPA generation, RGS4 inhibitor)
Cc1c(C(=O)O)oc2c1-c1nn(Cc3ccccc3Cl)cc1CC2	none (no result: DRD3 antagonist, uPA generation)
Cn1c(=N)n(CC(=O)O)c2ccccc21	DRD3 antagonist -62
Cc1ccc(-c2nn(-c3cccc([N+](=O)[O-])c3)c3c2cnc2ccc(F)cc23)cc1	none (no result: DRD3 antagonist, uPA generation)
CCC1Nc2ncnc(N3CCc4ccccc4C3)c2N(Cc2ccc(Br)cc2)C1=O (configuration not stated)	DRD3 antagonist -83.8 (no result: uPA generation, RGS4 inhibitor)
Cc1ccccc1OCCCn1c(-c2ccc(Cl)cc2)nc2ccccc2c1=O	none (no result: DRD3 antagonist, uPA generation)
N=c1sccn1CC(=O)N1CCc2ccccc21	DRD3 antagonist -65
COC(=O)[C@@]12C[C@@H](CC(=O)NCc3cccc(C(F)(F)F)c3)C(=O)N(CCc3ccc(OC)c(OC)c3)C1=CCC(C)(C)C2	none (no result: uPA generation, RGS4 inhibitor)
CCOc1ccc(N(CCCCO)C(=S)NC(=O)c2ccc(C)c(Br)c2)cc1	DRD3 agonist 35
CN(CC(=O)Nc1ccc(OC(F)(F)F)cc1)C(=O)/C=C/c1cc2c(cc1[N+](=O)[O-])OCO2	DRD3 antagonist -94.6
C=C(C)COc1ccc(-c2[nH]ncc2Oc2cccc(OC)c2)c(O)c1	DRD3 antagonist -56
Cc1ccc(CN2CCN(Cc3ccccc3C(F)(F)F)CC2)cc1	DRD3 antagonist -72.4
CCOC(=O)C(=Cc1ccc(-n2cncn2)cc1)C(=O)OCC	DRD3 antagonist -64, RGS4 inhibitor inconclusive
CC(C)c1onc(C(=O)N2CCN(C(c3ccccc3)c3ccccc3)CC2)c1[N+](=O)[O-]	uPA generation 3.16µM
COCCN(C(=O)Cc1cccs1)C(C(=O)NCc1ccc(OC)cc1)c1ccc(C)cc1 (configuration not stated)	none
COc1cc(NC(=O)CCN2CCN(c3ccccc3OC)CC2)cc(OC)c1	DRD3 antagonist -99 (no result: uPA generation, RGS4 inhibitor)
c1ccc(-n2nnnc2NCCc2c[nH]c3ccccc23)cc1	DRD3 antagonist -52.1
CCOC(=O)c1c(C)n(C)c2ccc(OCC(O)CN(CC)CC)cc12 (configuration not stated)	DRD3 antagonist -54
COc1ccc(C2CC(O)(c3ccccc3)Oc3c(C)ccc(C(C)C)c32)cc1 (configuration not stated)	none (no result: DRD3 agonist, DRD3 antagonist, uPA generation)
CCOc1cccc2cc(-c3nc4sc(C(=O)Nc5ccc(C)cc5)c(C)c4c(=O)[nH]3)c(=O)oc12	none (no result: DRD3 antagonist, uPA generation)
CCc1ccc2occ(CC(=O)Nc3ccc(OC)c(Cl)c3)c2c1	none (no result: DRD3 antagonist, uPA generation)
Cc1ccn2cc(-c3ccc(Br)cc3)nc2c1	uPA generation 2.82µM
CC(=O)N1CCc2c(sc3c2c(=O)n(-c2ccccc2Cl)c(=O)n3C)C1	DRD3 agonist 31 (no result: DRD3 antagonist, uPA generation)
c1ccc2c(CCC3CCNCC3)c[nH]c2c1	none (no result: DRD3 antagonist, uPA generation, RGS4 inhibitor)
c1ccc(-c2[nH]ncc2CN2CCc3ccccc3C2)cc1	DRD3 antagonist inconclusive
CCOc1ccccc1NC(=O)N(Cc1ccc(C)o1)C1CCN(C(C)=O)CC1	none (no result: DRD3 antagonist, uPA generation)
CN(CCCOc1ccccc1Br)Cc1ccccc1	DRD3 antagonist -98
CCOc1ccc(C(=O)NCCNC(=O)c2ccc(OCC)cc2)cc1	none
CC(=O)c1cccc(NC(=O)C2=CC(c3ccc(F)cc3)=NS(=O)(=O)N2C)c1	none (no result: DRD3 antagonist, uPA generation)
